# Only some compounds are listed: those with a hit (about 14% of all), similar ones and a draw of the others.
# A350 fluor = A350 region autofluorescence. Compound autofluorescence, 340/450 nm, Alexa 350 dye-equivalents; hits give high values. 11% of 59,000 active. max dye-equivalent concentration, M; in the data active = max dye-equivalent concentration above about 10 nM; inconclusive = mostly about 1.1 nM to 9.6 nM
# AID923 = qHTS Assay for Allosteric/Competitive Inhibitors of Caspase-1: Spectroscopic Profiling in AFC Spectral Region; Potency, µM (titrated, usually from 57.5 µM), most hits filed as activators; 1.1% of 75,000 active; compound fluorescence, AFC spectral region (405/520 nm)
#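 Baseline compound fluorescence (AFC region, 405 nm ex/520 nm em) taken from the intercept of kinetic reads with 50 nM caspase-1 and 5 uM Ac-WEHD-AFC; normalized to an on-plate AFC standard curve; compounds titrated up to 57 uM.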
# HSD17B inh = inhibitors of human HSD17B10 dehydrogenase; Q99714; recombinant HSD17B10, NADH fluorescence kinetic; Potency, µM (top dose mostly 57.1 µM), hits mostly inhibitors; 7.6% of 75,000 active; AID 893;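 note: the protocol describes HADH2 (HSD17B10) and not the HSD17B4 of the title; nearly all actives have a fitted effect of over 70% in size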
#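 His-tagged E. coli-expressed HADH2 at 20 nM in 100 mM Tris-HCl pH 9.0 with 0.01 % Tween-20, preincubated 15 min with compound at room temperature. Reaction with 1 mM NAD+ and 90 uM beta-hydroxybutyryl coenzyme A; NADH fluorescence (360/450 nm) read kinetically over 4 min, last minus first point.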
# HADH2 inhib = blocks human hydroxyacyl-CoA dehydrogenase type II | Q99714 | recombinant HADH2, NADH fluorescence, beta-hydroxybutyryl-CoA | Potency, µM (titrated, usually from 57.1 µM), most hits filed as inhibitors | 3.4% of 73,000 active; note: nearly all actives have a fitted effect of over 60% in size
# Target sequence (Q99714 whole entry, looked up, one chain of several): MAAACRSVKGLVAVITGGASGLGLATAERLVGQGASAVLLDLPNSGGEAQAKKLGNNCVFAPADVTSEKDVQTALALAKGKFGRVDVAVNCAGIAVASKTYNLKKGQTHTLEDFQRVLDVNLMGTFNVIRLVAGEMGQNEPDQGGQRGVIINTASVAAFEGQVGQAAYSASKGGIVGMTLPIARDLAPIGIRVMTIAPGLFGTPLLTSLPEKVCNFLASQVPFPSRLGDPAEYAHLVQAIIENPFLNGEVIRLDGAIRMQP
#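 E. coli-expressed His-tagged HADH2 tested at 20 nM in alkaline Tris buffer (pH 9.0); oxidation of 90 uM beta-hydroxybutyryl-CoA with 1 mM NAD+ tracked fluorimetrically for 4 min.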
# CRE Fsk mod = modulators of forskolin-stimulated CRE signaling in CHO cells; CHO CRE-bla reporter (cAMP response element driving beta-lactamase), forskolin EC10, beta-lactamase ratio; Potency, µM (doses to about 38.2 µM), actives largely listed as activators; 2.5% of 71,000 active; AID 662; active = well fitted activation curve with a large enough effect in the signal ratio, with a control signal flat, not every such curve was filed as active; inconclusive = small, poorly fitted or top-dose-only effect, or effect the other way, or a change in a side signal; the % refers to the signal ratio
#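 CHO CRE-bla cells, overnight plating in Opti-MEM with 0.5% dialyzed FBS; cpd titration + EC10 NKH 477, 3 h 37 °C; CCF4 2 h RT; ex 405/em 460 vs 530 ratio → %Activity, AC50.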
# 4MU fluor = 4-MU region autofluorescence; compound autofluorescence, 340/450 nm, 4-MU equivalents; hits give high values; max dye-equivalent concentration, M; 11% of 59,000 active; in the data active = max dye-equivalent concentration above about 10 nM; inconclusive = mostly about 1.1 nM to 9.6 nM
#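 Compounds in 100 mM Tris, pH 8.0, incubated 15 min at room temperature, then fluorescence read at 340 nm excitation/450 nm emission. Signal converted to 4-MU dye-equivalent concentration using an on-plate six-point 4-MU standard curve.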
# Numbers stand for hits; - = inactive; ? = inconclusive; . = not tested or not shown; [ ] = dose if it differs, or a comment. Unless noted, calls come from the whole dose curve; as a rule, active = well fitted curve in the direction sought with a large enough effect; inconclusive = small, poorly fitted or top-dose-only effect, or another doubt; inactive = no such curve, though single readings can be large; an effect the other way counts as inactive or inconclusive.
SMILES,A350 fluor,AID923,HSD17B inh,HADH2 inhib,CRE Fsk mod,4MU fluor
NCCC[C@H](N)CC(=O)N[C@H]1CNC(=O)[C@@H]([C@@H]2C[C@H](O)N=C(N)N2)NC(=O)/C(=C/NC(N)=O)NC(=O)[C@@H](CO)NC(=O)[C@@H](CO)NC1=O,-,-,-,-,-,-
COc1cc(OC)cc(C(=O)NCC2CCCO2)c1 (stereo not given),.,-,-,-,.,.
COc1cc(OC)c2c(=O)c(-c3ccccc3)c(C)oc2c1OC,.,-,-,.,.,.
C[C@@H](C(=O)NCc1nc2ccccc2[nH]1)[C@@H]1C[C@@]1(C)[C@@H](NC(=O)OCc1ccccc1)c1ccccc1,.,-,-,-,-,.
Cc1ncc(CO)c(C=O)c1O,.,-,-,.,.,.
COc1ccc(-n2ncc3c(=O)n(CC(=O)OCc4ccccc4)cnc32)cc1,-,-,4µM,-,-,-
CCOC(=O)c1sc(NC(=O)c2ccco2)nc1-c1ccccc1,.,-,-,-,?,.
COc1cccc2c1CCC1CC(=O)CC[C@@]21C (stereo not given in full),.,-,-,.,.,.
COc1cccc(-c2cncnc2NCc2cccnc2)c1,-,-,?,?,-,-
c1ccc(C(c2ccccc2)N2CC[C@@]3(CCCNC3)C2)cc1,-,-,-,-,-,-
CCOC(=O)CSc1nc(NCc2ccco2)c2ccccc2n1,-,-,-,-,-,-
COc1cc(NC(=O)c2noc3c2CCC3)c(OC)cc1Cl,1.7e-08M,-,4µM,13µM,-,1.5e-08M
CCOC(=O)c1c(C)c(C(=O)NC2CCCCCC2)c(C)n1C,-,-,-,-,-,-
CCCNC(=O)c1cc(-c2ccc(O)cc2)on1,.,-,-,-,-,.
COc1ccc(-c2noc(Cc3cccs3)n2)cc1,.,-,-,-,-,.
CCOC(=O)C(C)c1nc2ccccc2[nH]c1=O (stereo not given),1.1e-07M,.,.,.,.,9.3e-08M
COc1ccc(C(=O)N2CCC3(CCN(C(=O)Nc4ccccc4)CC3)CC2)cc1,-,-,-,-,-,-
COc1cc(NC(=O)c2cc(-c3ccco3)on2)c(OC)cc1Cl,2.5e-08M,-,?,-,-,2.7e-08M
CCCC1C2CN(C(C)=O)CC=C2C(C#N)=C(N)C1(C#N)C#N (stereo not given),6.9e-08M,-,-,-,-,8.1e-08M
O=C(NCc1cccs1)O[C@H]1C[C@H]2CC[C@@H]1C2,-,-[11.5 µM],-[11.4 µM],-[11.4 µM],-[7.6 µM],-
COC(=O)c1ccccc1NC(=O)c1noc2c1CCCC2,-,-,-,-,?,-
COc1ccc(C2C3=C(CC(C)(C)CC3=O)Nc3n[nH]c(C)c32)cc1 (stereo not given),1.3e-07M,-,16µM,?,-,1.3e-07M
O=S(=O)(Nc1nc2ccccc2nc1Nc1ccc2c(c1)OCCO2)c1cccs1,-,-,32µM,?,-,-
CCC(=O)CC(NC(=O)OC)c1ccccc1 (stereo not given),.,-[11.5 µM],-[11.4 µM],-[11.4 µM],.,.
CCOC(=O)c1cc(-c2ccccc2)sc1N,-,-,?,2µM,-,-
SMILES,A350 fluor,AID923,HSD17B inh,HADH2 inhib,CRE Fsk mod,4MU fluor
Cn1c(-c2ccc(C(C)(C)C)cc2)n[nH]c1=S,.,-,32µM,-,-,.
Cc1nc(Cl)sc1C(=O)O,4.6e-08M,-,-,-,-,3.9e-08M
COc1ccc(-c2c3c(nc4sc(C(=O)Nc5cc(C)on5)c(N)c24)CCC3)cc1,3.6e-08M,-,32µM,?,?,3.6e-08M
O=S(=O)(c1ccccc1)c1nc(-c2cccs2)oc1NCC1CCCO1 (stereo not given),?,-,-,-,-,-
Cc1ccc(-n2nnc3c(=O)n(CC(=O)N4CCCC4)cnc32)cc1,-,-,-,-,?,-
Cc1nc2cnc(Oc3ccccc3)nc2n(C2CC2)c1=O,-,-,-,-,?,-
Cc1cnc(CNc2ncncc2-c2ccc3c(c2)OCO3)cn1,-,-,-,-,?,-
CCn1c(-c2ccc(C(C)(C)C)cc2)n[nH]c1=S,-,-,32µM,?,-,-
CCOC(=O)c1snc(C(=O)NC2CCCCC2)c1N,2.5e-07M,-,32µM,-,-,2.2e-07M
CCC1C2CN(C(C)=O)CC=C2C(C#N)=C(N)C1(C#N)C#N (stereo not given),3.8e-08M,-,-,-,-,4.5e-08M

# Screening data from PubChem BioAssay.
